# Data taken from article PMC6212790, “How bacterial xenogeneic silencer rok distinguishes foreign from self DNA in its resident genome”.
# In all, about 33,000 sequences were measured (“e-score”: median about -0.037, highest 2% from about 0.34 on). This is one part of a sample in which the highest values are shown more often than they occur.
# Target: T1, GST-Rok (full length) (Bacillus subtilis subsp. subtilis str. …, UniProt O34857 1-191)
# T1 sequence: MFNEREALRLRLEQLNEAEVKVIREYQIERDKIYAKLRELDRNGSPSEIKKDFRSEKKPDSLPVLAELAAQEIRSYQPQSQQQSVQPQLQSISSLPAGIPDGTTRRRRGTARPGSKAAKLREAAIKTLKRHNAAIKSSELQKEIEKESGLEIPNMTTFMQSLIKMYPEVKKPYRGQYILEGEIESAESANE
# Assay: protein binding microarray; Rok is a gene silencer of Bacillus subtilis; high values mean tight binding
# Settings: protein: recombinant; tags: GST (pTH5325, pDEST15-Magic modified); dsDNA, one strand shown
# Outline: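 Every oligonucleotide joins a 25-mer constant primer to a 35-mer variable part drawn from a de Bruijn sequence of order 10, so each non-palindromic 8-mer appears at least 32 times and each palindromic 8-mer 16 times. The preference for every 8-mer is reported as a unitless, rank-based enrichment score (E-score). This score spans 0.5 for the most favored 8-mer to −0.5 for the most disfavored.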
row,Sequence,binding signal [E-score]
1,AAAGAACA,-0.199
2,GCGATAAA,0.182
3,ATTTAGGC,-0.0308
4,AATACTGA,0.188
5,AGCTGGGG,-0.188
6,GATGGGAA,-0.056
7,GCAGTAGC,-0.0296
8,TAGAACTA,0.406
9,ACACTAGA,0.197
10,TACAACTA,0.368
11,CACTGCTA,0.106
12,GTGATTTA,0.06
13,AGCACTGC,-0.181
14,AGCGGTAG,0.34
15,CTACAACA,0.343
16,GTATAAAA,0.343
17,CTCACAGA,-0.131
18,CCTAGCGA,-0.111
19,CATAAATA,0.195
20,AGCTATAT,0.337
21,ATCGGTCA,0.0381
22,CAAATTAC,0.356
23,AATTCCGT,-0.114
24,AATTGTGT,0.149
25,AGTGGCAG,-0.029

row,Sequence,binding signal [E-score]
1,ATATAGAA,0.354
2,CATAGATA,0.3
3,ATGTACAA,0.311
4,CCTATCAC,0.0828
5,ATATGTTC,0.184
6,TCGAAAAA,-0.0412
7,ATGCTAGC,0.313
8,CAAGTAGA,0.286
9,GAATTTAA,0.0678
10,GAATTCCA,0.0902
11,ACTTGATG,-0.00809
12,CTTCTATC,0.265
13,GGAGTTTA,0.0513
14,TCTATCAA,0.212
15,AGAATGAA,0.111
16,GATAGACA,-0.0476
17,AGTAACAT,0.242
18,CGTAGTAC,0.202
19,ATCGAAAT,0.357
20,GGATCTTA,0.0165
21,AACTACAG,0.337
22,GTCGCTAA,0.16
23,CTATATAC,0.341
24,ATCTAATG,0.241
25,CGCAATAA,0.185

row,Sequence,binding signal [E-score]
1,ATATTCTC,0.277
2,AGGTAGAC,0.191
3,AGTACAAG,0.217
4,ACTCTCCA,-0.0297
5,CTATATAA,0.345
6,ACATCTAC,0.272
7,GACGATGA,-0.103
8,ACCGGCCG,-0.0951
9,GATAGATC,0.273
10,AGTATAAA,0.278
11,GGTATAAA,0.383
12,AACTAGAC,0.103
13,ATAATAAC,0.312
14,AACGACCG,-0.0771
15,CTGCGAGA,-0.11
16,CTTACCAC,0.00163
17,AAAATAAT,0.246
18,ACGGACAC,-0.126
19,GCGAAGTA,0.155
20,CAAATCTC,0.0513
21,ATCTACTA,0.446
22,GTAGAAAA,0.387
23,CCTATATC,0.00873
24,GCATGTAC,0.0911
25,ATATAGCG,0.349

row,Sequence,binding signal [E-score]
1,ACCCTGTC,-0.0851
2,CTAGTAGC,0.251
3,CTACCATC,0.396
4,ACGCGAAA,-0.0244
5,ATTTTCTC,0.264
6,ATATTATG,0.111
7,ATACTAGG,0.225
8,ATGTCGCG,-0.0435
9,GAGTAATA,0.318
10,ATCTACCG,0.409
11,CTATATGC,0.185
12,CGATATAG,0.191
13,GAAAAATA,0.279
14,ACATGCTA,0.365
15,GAGCTGCA,-0.0813
16,ATAAGGAC,-0.2
17,CGTAGCTA,0.365
18,GTAATGTA,0.364
19,GGGATTGA,-0.112
20,GAAACTTC,0.224
21,CATTAGCA,-0.0362
22,CCAAGAAC,-0.19
23,AAATTAAA,0.166
24,AATTAAGG,0.158
25,ATATATCC,0.18

row,Sequence,binding signal [E-score]
1,AAACCCGT,-0.0147
2,TAGCTAAA,0.214
3,ATACAATA,0.359
4,CAAATCTA,0.377
5,CATACATC,0.158
6,TATTACGA,0.296
7,CCCGGTAG,-0.134
8,CTATTGTC,-0.0651
9,CACGTTGA,0.088
10,CTTATGTA,0.111
11,CGTCTAAA,-0.027
12,CCTATCAA,0.161
13,CACTATCA,0.219
14,ATAAATAC,0.276
15,AATACTGT,0.171
16,CCTCCAAC,-0.135
17,ACTATATA,0.453
18,ATAAGTGA,0.123
19,AGGGAATC,0.0103
20,AATATTTA,0.325
21,CTAATTTA,0.286
22,CCACTATA,0.162
23,GTAAATAC,0.352
24,ACTAGTAT,0.422
25,AAAATAAA,0.199

row,Sequence,binding signal [E-score]
1,ATAGAAAA,0.324
2,CGTATATC,0.196
3,ACCTACAT,0.271
4,AGTAACTA,0.421
5,ACATATAC,0.289
6,GAATGGTA,0.317
7,CGAGGCCA,-0.199
8,CTTTACGC,0.177
9,CTTAAGTA,0.281
10,AATTCAGA,0.0748
11,GAGTTTGA,-0.199
12,AGATTAAG,0.135
13,AGAATCTC,0.0678
14,GATAGTGA,0.162
15,ATCTATTG,0.282
16,AATATAGG,0.23
17,CAGCTAGA,0.0847
18,AGTGATAC,0.231
19,TACTTACA,0.331
20,ATAGTTTC,0.398
21,CAGTACGA,-0.048
22,AAGCCGAA,0.00167
23,GAGCGAGA,-0.17
24,ATTATTTA,0.406
25,ATACCGAC,0.0836

row,Sequence,binding signal [E-score]
1,CGACTGAC,0.00526
2,GCATAGGC,-0.0277
3,GTATAAAC,0.16
4,CAAACTAG,0.329
5,ATTACCTA,0.382
6,TTCTACAA,0.392
7,ACTAGCTA,0.347
8,AAGGTAGC,0.133
9,CGTAGCGA,0.0631
10,CGAGCCAC,-0.119
11,ACTAGTGA,0.172
12,AAATATGT,0.338
13,GGAATCTA,0.363
14,GAACACCA,-0.0539
15,CGTAATAA,0.27
16,TAAAAATA,0.369
17,GCTACAGC,0.0848
18,GATTTATA,0.315
19,GCTGAAAA,-0.146
20,CCGAATAG,-0.00823
21,ATCTACCC,0.25
22,AGTGGTAG,0.393
23,GAAATCTC,0.209
24,ACTAATCA,0.154
